In the library only some 3.3% were active in any assay of this set; here they are far more common.
UHRF1 binding = UHRF1 methylated DNA binding inhibitors, primary screen, counter-screen for MBD2 inhibitor project, biochemical, TR-FRET, human UHRF1, single concentration; UHRF1 binding to methylated oligo; inhibition, % at 4.4 µM; 0.75% of 370,000 active; AID 687016, 2013; in the data active = inhibition above about 21%;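 also: UHRF1 SRA domain binding a hemimethylated CpG hairpin DNA probe; 0% = median of test compound wells and 100% = reference inhibitor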
PRMT1 FP inh = PRMT1 methyltransferase inhibitors, primary screen, biochemical, fluorescence polarization | recombinant PRMT1, activity-based probe fluorescence polarization | 1.3% of 370,000 active | Protein arginine N-methyltransferase 1 (Homo sapiens), Q99873 | inhibition, % at 2.79 µM;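 active = inhibition above about 21% made by adding two undisclosed values, limit read from the data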
PfG6PD inh = PfG6PD enzyme inhibitors, primary screen, biochemical, fluorescence intensity, uHTS; glucose-6-phosphate dehydrogenase-6-phosphogluconolactonase (Plasmodium falciparum 3D7); PfGluPho enzyme, NADPH resazurin-diaphorase fluorescence; inhibition, % at 20 µM; 0.78% of 350,000 active; AID 504690, 2011;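 active = inhibition reaching at least a set limit at 20 µM in the primary screen, cut at about 59% in these data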;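 also: 0% = DMSO wells with substrate and 100% = DMSO wells lacking glucose-6-phosphate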
PfM18AAP inh = PfM18AAP inhibitors, malaria aminopeptidase, primary screen, biochemical, QFRET, recombinant enzyme; M18 aspartyl aminopeptidase (Plasmodium falciparum 3D7); H-Glu-NHMec fluorogenic cleavage; inhibition, % at 7.35 µM; 1.2% of 290,000 active;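 active = inhibition above the campaign mean inhibition over all tested compounds plus 3 SD, cut at about 28% in these data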;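 also: 0% = plate median of test compound wells and 100% = 2 mM ZnCl2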
MBD2 inh = inhibitors of MBD2 binding to methylated DNA, primary screen, biochemical, TR-FRET, DNA-binding domain, human; AID 686964, 2013; inhibition, % at 4.4 µM; 0.31% of 370,000 active; MBD2 binding to methylated oligonucleotide; Methyl-CpG-binding domain protein 2 (Homo sapiens), Q9UBB5; in the data active = inhibition above about 13%
PRMT1 confirm = PRMT1 methyltransferase inhibitors, confirmation, biochemical, fluorescence polarization, triplicate | shares compounds with PRMT1 FP inh | recombinant His-PRMT1, activity-based probe fluorescence polarization | inhibition, % at 2.79 µM | 42% of 3,300 active;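 active = mean inhibition across replicates above the hit cutoff derived for the earlier primary screen, cut at about 22% in these data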
* = called active by the depositor; . = no result given.

SMILES | UHRF1 binding | PRMT1 FP inh | PfG6PD inh | PfM18AAP inh | MBD2 inh | PRMT1 confirm
COc1ccccc1Nc1ccc2nonc2c1[N+](=O)[O-] | -2 | 4 | 32 | -5 | 0 | .
S=c1[nH]nc(-c2ccco2)n1/N=C/c1cccc(Cl)c1Cl | -4 | 33* | 16 | 15 | -1 | 33*
C#CCOCCOCCOCCNc1nc(N2CCN(C(=O)CCCCCCCCCCNC(=O)[C@@H](CCSC)n3cc(CCO)nn3)CC2)nc(N2CCN(C(=O)CCCCCCCCCCNC(=O)[C@H](CO)n3cc(CCCCCN)nn3)CC2)n1 | . | . | 52 | . | . | .
O=c1[nH]c2c(s1)C(c1ccco1)C1C3CCC(C3)C1S2 (stereo not drawn) | 3 | 39* | 4 | 18 | 5 | 20
O=C(NCC1CCCO1)c1cc(-c2ccco2)nc2ccccc12 (stereo not drawn) | 10 | 73* | 7 | -17 | 13 | 6
CCCCCCC(=O)N(O)C1CC(=O)N(c2ccc(F)cc2)C1=O (stereo not drawn) | -1 | 70* | 27 | -1 | -3 | 97*
OCCC1CN(Cc2cc(F)ccc2F)CCN1CCCc1ccccc1 (stereo not drawn) | 1 | 2 | 0 | -1 | -1 | .
N#Cc1ccc(/C=C2\CC3(OC(=O)c4cccc(F)c4)CCCN2C3)cc1 (stereo not drawn) | -1 | -2 | . | . | 5 | .
CCCCCCCCN1C(=O)[C@@H](CC(=O)NCC2CCCCC2)C[C@@]2(C(=O)OC)C1=C[C@H](C(C)C)O[C@@H]2C1CC1 | 1 | 1 | . | . | -5 | .
O=C(NC1=NCCS1)c1csc2ccccc12 | -2 | 27* | 18 | 14 | 3 | 9
COC(=O)[C@]12C[C@H](CC(=O)N3CCN(C(=O)C4CC4)CC3)C(=O)N(Cc3ccc(Cl)cc3Cl)C1=C[C@H](C(C)(C)C)O[C@@H]2C | 0 | 6 | . | . | 6 | .
COc1cccc(-n2c(-c3ccc4[nH]c(C)c(C)c4c3)n[nH]c2=S)c1 | 1 | 26* | 38 | 14 | 0 | 7
O=C(CCC(=O)N1CCOc2ccccc21)N1CCN(c2ccccc2)CC1 | -3 | 55* | -6 | 1 | -1 | 7
CCOc1ccc2nc(Cl)c(C3CC(c4ccco4)=NN3S(=O)(=O)c3ccccc3)cc2c1 (stereo not drawn) | -3 | 32* | 22 | 0 | 1 | 0
COc1ccccc1CN(Cc1cc2c(C)ccc(C)c2[nH]c1=O)Cc1nnnn1Cc1ccco1 | 7 | 37* | 22 | -9 | 1 | 6
COC(=O)c1ccc(N2C(=O)CC(Sc3n[nH]c(C)n3)C2=O)cc1 (stereo not drawn) | 0 | 44* | -7 | -69 | 0 | 50*
Cc1ccc(NC(=O)c2sc3nc(N4CCOCC4)c4c(c3c2N)CCCC4)cc1 | -3 | 27* | 36 | . | -2 | 20
CCOC(=O)/C=C/S(=O)(=O)c1ccc(NC(C)=O)cc1 | -2 | 44* | 21 | -74 | -4 | 35*
C[C@@H]1CN([C@@H](C)CO)C(=O)CCCn2nncc2CO[C@@H]1CN(C)S(=O)(=O)c1ccc(-n2cccn2)cc1 | 2 | 4 | -5 | . | -1 | .
COC(=O)[C@@]1(Sc2ccc(C)cc2)CC(=O)N(C(=O)C2CC2)[C@@H]1c1ccccc1 | -1 | 55* | . | . | 1 | 58*
CCn1c(SCC(=O)N(C)c2c(N)n(Cc3ccccc3)c(=O)[nH]c2=O)nc2ccccc21 | 2 | 27* | 8 | -15 | 7 | 27*
CCN(CC)C(=O)CNc1nnnn1-c1ccccc1 | -2 | -5 | . | . | 2 | .
COCC1CCCCN1C(=O)c1ccc2nc(Cc3ccc(OC)c(OC)c3)oc2c1 (stereo not drawn) | 1 | 0 | 3 | 1 | -1 | .
Cc1cnc(NC(=O)CSc2nnc(COc3c(C)cccc3C)o2)s1 | 0 | 38* | -14 | 28* | 6 | -5
CC/C(=C/c1sc2ccc(C)cc2[n+]1CCCS(=O)(=O)[O-])SC | 2 | 39* | 23 | 19 | 3 | 23*
SMILES | UHRF1 binding | PRMT1 FP inh | PfG6PD inh | PfM18AAP inh | MBD2 inh | PRMT1 confirm
COC(=O)[C@@]1(C)[C@H]2C(=O)N(Cc3ccccc3)C(=O)[C@H]2[C@H]2CN=C(SCC(=O)c3ccccc3)N21 | -3 | 80* | 28 | . | 1 | 58*
COc1ccc(-c2c(C)n([O-])c(C)c(-c3ccccc3)[n+]2=O)cc1OC | -3 | 0 | -10 | 0 | -4 | .
C[C@H]1[C@@H](c2ccccc2)Oc2ccc(Cl)cc2S(=O)(=O)N1Cc1cccc(Cl)c1 | 0 | -6 | . | . | -5 | .
Cc1occc1-c1nnc(SCC(=O)N[C@@H]2CCc3ccccc32)n1-c1ccccc1 | -4 | -8 | . | . | -3 | .
COc1ccc(NC(=O)C2(C)CCN2Cc2ccc(C(C)C)cc2)cc1OC (stereo not drawn) | -1 | -6 | . | . | -2 | .
CC(=O)Nc1ccc(C=NNc2ccc([N+](=O)[O-])cn2)cc1 | 7 | 2 | 40 | . | -4 | .
O=[n+]1c2c(n([O-])c3cc(Br)ccc31)CCCC2 | -1 | 1 | 8 | -4 | 1 | .
NCCSC1CC(=O)N(Cc2ccc(F)cc2)C1=O (stereo not drawn) | 0 | 27* | -14 | -12 | 1 | 11
Nc1ccccc1SCC1CSc2nc3ccccc3c(=O)n21 (stereo not drawn) | -1 | 1 | -2 | -5 | -6 | .
Cc1cccn2c(=O)c3cc(C#N)c(=NC(=O)c4ccncc4)n(CCCOC(C)C)c3nc12 | 8 | 26* | -11 | -1 | -2 | 2
O=C(Nc1ccc(F)cc1)N[C@@H]1C[C@@H]2O[C@H](CO)CC[C@@H]2O[C@@H]1CCc1ccc(C2=CCCC2)cc1 | 3 | 2 | . | . | 3 | .
CC1CCC/C(=C\Nc2ccc(O)cc2)C1=O (stereo not drawn) | -7 | 15 | 58 | 22 | -5 | .
CCOC(=O)C1(CC2CC2)CCN(S(=O)(=O)C[C@]23CC[C@H](CC2=O)C3(C)C)CC1 | 1 | -7 | -40 | 7 | 1 | .
COc1ccc(CN2CCC(CNC(=O)Nc3ccccc3)CC2)cc1 | -1 | -6 | . | . | 3 | .
CCCNC(=O)NS(=O)(=O)c1ccc(Cl)cc1 | -2 | -3 | -4 | -2 | 0 | .
CCN(CC)CCSc1nc2c([nH]1)c(=S)n(C)c(=O)n2C | -1 | 42* | 12 | . | 1 | 3
CC(=O)Oc1ccc(/C=C(\NC(=O)c2cccc(Br)c2)C(=O)Nc2ccc(C(=O)O)cc2)cc1 | 1 | 7 | 7 | . | 3 | .
O=C(NC(=S)Nc1ccc2[nH]c(=O)[nH]c2c1)c1ccccc1F | 6 | 0 | -4 | 8 | 4 | .
CN(C)c1ncnc2c1NC1=C(S2)C(=NCCCC(=O)O)CC(C)(C)C1 | -7 | 17 | 40 | 23 | -2 | .

Compound activity (PubChem BioAssay)
